# Reference: ChEMBL document CHEMBL2218924, “A broad activity screen in support of a chemogenomic map for kinase signalling research and drug discovery” (Biochem J, 2013)
# Biological target: G protein-coupled receptor kinase 6 (Homo sapiens) (UniProt P43250)
# Details: at 10 µM
# Chain of G protein-coupled receptor kinase 6 (Homo sapiens) (P43250 whole entry, looked up): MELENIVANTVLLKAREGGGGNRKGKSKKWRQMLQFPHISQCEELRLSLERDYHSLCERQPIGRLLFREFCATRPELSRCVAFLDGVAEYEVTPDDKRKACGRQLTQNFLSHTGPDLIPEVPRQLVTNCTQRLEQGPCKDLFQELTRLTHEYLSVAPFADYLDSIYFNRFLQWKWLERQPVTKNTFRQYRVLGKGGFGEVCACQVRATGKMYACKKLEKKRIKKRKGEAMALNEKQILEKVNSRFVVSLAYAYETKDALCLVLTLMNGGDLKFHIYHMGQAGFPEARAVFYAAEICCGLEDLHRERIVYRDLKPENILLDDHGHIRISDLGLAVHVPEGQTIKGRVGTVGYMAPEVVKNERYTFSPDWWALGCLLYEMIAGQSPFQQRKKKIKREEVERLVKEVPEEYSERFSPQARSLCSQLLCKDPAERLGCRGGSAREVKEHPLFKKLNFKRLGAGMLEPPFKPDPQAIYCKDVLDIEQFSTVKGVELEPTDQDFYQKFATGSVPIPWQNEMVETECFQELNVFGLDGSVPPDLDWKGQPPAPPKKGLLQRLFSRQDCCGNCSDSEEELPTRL
row,SMILES,residual activity [%]
1,O=C1NC(=O)/C(=C\c2ccc3nccnc3c2)S1,79
2,Oc1ccc(Nc2nc(-c3ccc(Cl)cc3)cs2)cc1,102
3,O=C1NC(=O)c2c1c1c3ccccc3[nH]c1c1[nH]c3cc(Br)ccc3c21,89
4,Oc1c2ccccc2c2c3c(cccc13)N=N2,81

# Biological target: T1, Rhodopsin kinase GRK7 (Homo sapiens) (UniProt Q8WTQ7)
# T1 sequence (whole entry): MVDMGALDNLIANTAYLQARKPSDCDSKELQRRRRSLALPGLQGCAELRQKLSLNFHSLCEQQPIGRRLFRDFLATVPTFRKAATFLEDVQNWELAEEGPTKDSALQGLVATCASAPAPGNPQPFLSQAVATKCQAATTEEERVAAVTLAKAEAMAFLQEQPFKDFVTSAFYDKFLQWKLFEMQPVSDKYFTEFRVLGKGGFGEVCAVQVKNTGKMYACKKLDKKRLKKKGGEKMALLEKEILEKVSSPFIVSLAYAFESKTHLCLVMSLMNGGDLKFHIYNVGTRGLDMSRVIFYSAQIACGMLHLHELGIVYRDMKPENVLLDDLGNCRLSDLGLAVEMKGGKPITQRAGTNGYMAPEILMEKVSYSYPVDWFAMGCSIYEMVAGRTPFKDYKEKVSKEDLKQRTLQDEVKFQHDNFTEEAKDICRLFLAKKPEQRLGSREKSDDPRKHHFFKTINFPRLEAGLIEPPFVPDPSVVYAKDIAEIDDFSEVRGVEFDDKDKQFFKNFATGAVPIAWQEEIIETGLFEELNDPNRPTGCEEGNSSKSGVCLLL
# Details: at 1 µM
row,SMILES,residual activity [%]
1,CC(=O)O/N=C1\C(=C2\C(=O)Nc3cc(Br)ccc32)Nc2ccccc21,106
2,Oc1n[nH]c2nnc(-c3c(-c4ccccc4)nn4ccccc34)cc12,85
3,Cn1cnc2cc3c(Nc4cccc(Br)c4)ncnc3cc21,100
4,O=C(O)c1ccc2c3c1cccc3c(=O)n1c3ccccc3nc21,102
5,CCC(=O)Nc1ccc2ncnc(Nc3cccc(Br)c3)c2c1,96
6,CO[C@H]1C[C@@H]2CC[C@@H](C)[C@@](O)(O2)C(=O)C(=O)N2CCCC[C@H]2C(=O)O[C@H]([C@H](C)C[C@@H]2CC[C@@H](O)[C@H](OC)C2)CC(=O)[C@H](C)/C=C(\C)[C@@H](O)[C@@H](OC)C(=O)[C@H](C)C[C@H](C)/C=C/C=C/C=C/1C,94
7,O=C1NC(=O)/C(=C/c2ccc3c(c2)OC(F)(F)O3)S1,107
8,O=C1Nc2ccccc2/C1=C1/Nc2ccccc2/C1=N\OCCC(O)CO (stereo not drawn),60
9,O=c1c2ccccc2[nH]c(=S)n1CCN1CCC(=C(c2ccc(F)cc2)c2ccc(F)cc2)CC1,93
10,CC(C)n1cnc2c(NCc3ccccc3)nc(NCCCO)nc21,94
11,Cc1nc2cc3nc(-c4cccs4)cnc3cc2n1C,113
12,COc1cc2ncnc(Nc3ccc(O)c(Br)c3)c2cc1OC,75
13,CCOc1cc2ncnc(Nc3cccc(Br)c3)c2cc1OCC,94
14,Cn1cc(/C=C2\C(=O)Nc3ccc(S(N)(=O)=O)cc32)c2ccccc21,14
15,COc1ccc(CNc2nc(N(CCO)CCO)nc3c2ncn3C(C)C)cc1,76
16,O=c1cc(-c2cccc3c2Sc2ccccc2S3)oc(N2CCOCC2)c1,96
17,O=C(Nc1cccc(Nc2nccc(Nc3cccc(C(F)(F)F)c3)n2)c1)C1CC1,104

row,SMILES,residual activity [%]
1,CCN(CC)CCCCN1c2ccccc2Oc2ccc(Cl)cc21,111
2,Nc1cccc(-c2cc3c(Oc4cccc(O)c4)ncnc3[nH]2)c1,92
3,COc1ccc(OC)c2c(=S)c3ccccc3[nH]c12,84
4,COc1cccc(-c2cc(=O)c3ccccc3o2)c1N,96
5,CNc1cc2c(Nc3cccc(Br)c3)ncnc2cn1,93
6,CC(C)n1cnc2/c(=N/c3cccc(Cl)c3)nc(NCCO)[nH]c21,76
7,CN(C)c1ccc(/C=C2\C(=O)Nc3ccccc32)cc1,96
8,N#C/C(=C(\N)Sc1ccc(N)cc1)c1ccccc1C(F)(F)F,97
9,O=C1Nc2cc(Br)ccc2/C1=C1/Nc2ccccc2/C1=N\O,94
10,Ic1cccc(CSc2nnc(-c3ccncc3)o2)c1,88
11,O=C1NC(=O)c2cc(Nc3ccc(F)cc3)c(Nc3ccc(F)cc3)cc21,93
12,O=C1c2ccccc2-[n+]2ccc3c([nH]c4ccccc43)c21,91
13,COc1ccc(S(=O)(=O)N(CCO)c2ccccc2CN(C)C/C=C/c2ccc(Cl)cc2)cc1,99
14,O=C1NC(=O)/C(=C\c2ccc3nccnc3c2)S1,87
15,Oc1ccc(Nc2nc(-c3ccc(Cl)cc3)cs2)cc1,103
16,O=C1NC(=O)c2c1c1c3ccccc3[nH]c1c1[nH]c3cc(Br)ccc3c21,96
17,Oc1c2ccccc2c2c3c(cccc13)N=N2,71
